Inconclusive results are not listed. Where a call stands in place of a potency, no number is given. Active and inactive are the calls of the source. Calls come from the whole dose curve.

The assay in a line: qHTS assay to identify small molecule agonists of the endoplasmic reticulum stress response signaling pathway - cell viability counter screen (AID 1159517).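 Note: HeLa cells carrying an ER stress response element beta-lactamase reporter; nearly all actives have a fitted effect of over 50% in size.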 Conditions: ESRE-bla HeLa viability, CellTiter-Glo luminescence, 5 h; series mostly up to 61 µM. A digest of the protocol: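 In parallel with the ESRE reporter read, cytotoxicity was scored by CellTiter-Glo luminescence (30 min, room temperature) on HeLa ESRE-bla cells dosed for 5 hr.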
For orientation: Quantitative high-throughput screening tests each substance at several concentrations.
Regarding `CCC(=O)O[C@]1(C(=O)CCl)[C@@H](C)C[C@H]2[C@@H]3CCC4=CC(=O)C=C[C@]4(C)[C@@]3(F)[C@@H](O)C[C@@]21C`, the Potency entry is “inactive”.
`CCC(C)O` (stereo not given): the Potency result was “inactive”.
The result for `Cc1cc(C(=O)O)ccc1[N+](=O)[O-]` reads “inactive”; that for `COC(C)(C)CCO`, “inactive”; that for `CCCCC(=O)OCC(=O)[C@H]1[C@H](C)C[C@H]2[C@@H]3C[C@H](F)C4=CC(=O)C=C[C@]4(C)[C@@]3(F)[C@@H](O)C[C@@]21C`, “inactive”.
Next, `CCCCCCCCCOS(=O)(=O)O`: “inactive”; `N=c1ccn2c(n1)O[C@H]1[C@H](O)[C@@H](CO)O[C@H]12`: “inactive”.
The result for `C[C@H](CCC(=O)O)[C@H]1CC[C@H]2[C@@H]3CC[C@@H]4C[C@H](O)CC[C@]4(C)[C@H]3C[C@H](O)[C@]12C` reads “inactive”; that for `CNCCCCOc1ccccc1Cc1ccccc1`, “inactive”; that for `CC1=CC=C(C(C)C)CC1`, “inactive”.
Consider `O=C(O)c1ccc(S(=O)(=O)O)cc1C(=O)O`, for which the Potency result was “inactive”.
The result for `c1cc(CCCc2ccncc2)ccn1` reads “inactive”; that for `Cc1ccc(C(C)OC(=O)C2(C)CCC(C(=O)O)C2(C)C)cc1` (stereo not given), “inactive”; that for `CCOc1ccc(O)cc1`, “inactive”.
On to `Nc1cccc([N+](=O)[O-])c1`, for which the Potency result was “inactive”.
Next, `C[N+](C)(C)CCOC(=O)CCC(=O)OCC[N+](C)(C)C`: “inactive”; `CC1(c2ccccc2)OC(C(=O)O)=CC1=O` (stereo not given): “inactive”.
With `CCCCC(CC)COC(=O)CCCCCCCCC(=O)OCC(CC)CCCC` (stereo not given), the Potency result is “inactive”.
Regarding `CCOC(=O)COC(=O)c1cc(Oc2ccc(C(F)(F)F)cc2Cl)ccc1[N+](=O)[O-]`, the Potency result was “inactive”.
The result for `CC(CSC(=O)c1ccccc1)C(=O)N1C[C@@H](Sc2ccccc2)C[C@H]1C(=O)O` (stereo not given in full) reads “inactive”; that for `CCCCO`, “inactive”; that for `CCCn1cnc2c1c(=O)n(CCCCC(C)=O)c(=O)n2C`, “inactive”.
Next, `ClCCOCCOCCCl`: “inactive”.
The result for `CC1=CC[C@H](C(C)C)C=C1` reads “inactive”.
For the compound `OC[C@H]1O[C@@H](OCCc2ccc(O)cc2)[C@H](O)[C@@H](O)[C@@H]1O`, the Potency entry is “inactive”.
On to `Cc1ccc(C(=O)Oc2ccc(C(O)CNC(C)(C)C)cc2OC(=O)c2ccc(C)cc2)cc1` (stereo not given), for which the Potency result is “inactive”.
Next, `C/C=C/C=C/CO`: “inactive”; `CCCCCCCN`: “inactive”.
As for `CCOC(=O)C(F)(F)F`, the Potency entry was “inactive”.
Turning to `CN1Cc2cc(C(=O)N3CCC(C4CCNCC4)CC3)ccc2NC(CC(=O)O)C1=O` (stereo not given), the Potency entry is “inactive”.
The result for `O=C1OC(CN2CCOCC2)CN1/N=C/c1ccc([N+](=O)[O-])o1` (stereo not given) reads “inactive”.
With `CN(C)CCCN1c2ccccc2Sc2ccccc21`, the Potency result was “inactive”.
The result for `CCOC(=O)C(=O)CCc1ccccc1` reads “inactive”.
The result for `O=C(Cl)c1cc(C(=O)Cl)cc(C(=O)Cl)c1` reads “inactive”; that for `CC(=O)c1ccc2c(c1)N(CCCN1CCC(CCO)CC1)c1ccccc1S2`, “inactive”.
